TDP1 cell CPT – growth inhibition of DT40 Tdp1-/-;hTDP1 cells with camptothecin (screen for TDP1 inhibitors) | AID 686979 | chicken DT40 Tdp1-/-;hTDP1 cells + 20 nM CPT, ATP luminescence, 48 h | Potency, µM (series often up to 46.2 µM), without a hit: at the highest dose activity change, negative = growth inhibition, usual class: inhibitors | 420,000 tested, 12% active; further: nearly all actives have a fitted effect of over 55% in size
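Chicken DT40 Tdp1-/- cells stably complemented with human TDP1 were seeded at 400 cells/well in medium containing 20 nM camptothecin, exposed to pin-transferred compounds, and grown at 37 °C for at least 48 hr. Viability was read as ATP luminescence.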
DT40 TDP1 no CPT – qHTS for Inhibitors of human tyrosyl-DNA phosphodiesterase 1 (TDP1): qHTS in cells in absence of CPT | DT40 Tdp1-/- hTDP1 cells, no CPT, ATP luminescence, 48 h | Potency, µM (highest dose often 46.2 µM), for the others: at the highest dose activity change, negative = growth inhibition, hits mostly inhibitors | 420,000 tested, 15% active; further: nearly all actives have a fitted effect of over 55% in size
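Seeded 400 DT40-hTDP1 cells/well (vehicle DMSO, no 20 nM CPT); pinned compounds; ≥48 hr at 37 °C; CellTiter-Glo luminescence as viability measure.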
HT1080 IDH1KD tx – HT-1080 IDH1 knockdown cell toxicity (counter line); AID 686971; Potency, µM (highest dose often 46.1 µM), without a hit: at the highest dose activity, negative = toxicity, actives largely listed as cytotoxic; HT-1080 IDH1 knockdown viability, ATP luminescence, 48 h; 360,000 tested, 2% active;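 further: 0% = DMSO wells and -100% = cell-free medium wells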
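% activity derives from luminescence (CellTiter-Glo), normalised to DMSO and no-cell wells. HT-1080-IDH1KD cells, 750/well, had 48 h compound exposure at 37 °C.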
KB-3-1 cytotox – KB-3-1 parental cell cytotoxicity; 400,000 tested, 1.4% active; KB-3-1 viability, CellTiter-Glo ATP luminescence, 72 h; AID 1347075; Potency, µM (titrated, usually from 46.1 µM), most hits filed as cytotoxic; further: nearly all actives have a fitted effect of over 60% in size
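Multi-concentration cytotoxicity screen in KB-3-1 cells grown in DMEM lacking phenol red with 10% FBS. After 72 h at 37 °C with compound, ATP-dependent luminescence was recorded.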
KB-V1 cytotox – kills drug-selected multidrug resistant KB-V1 cells; KB-V1 MDR cells viability, CellTiter-Glo, 72 h; 400,000 tested, 3.4% active; Potency, µM (titrated, usually from 46.1 µM), actives largely listed as cytotoxic; further: nearly all actives have a fitted effect of over 60% in size
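Potencies derive from concentration-effect curves fitted to normalized luminescence (CellTiter-Glo) of KB-V1 cells treated for 72 h at 37 degrees C in phenol-red-free DMEM containing 10% FBS.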
HT1080NT lethal – kills 2HG-producing HT-1080-NT fibrosarcoma cells. HT-1080-NT fibrosarcoma viability, CellTiter-Glo ATP luminescence, 48 h. Potency, µM (doses to about 46.1 µM), inactives show at the highest dose activity, negative = less viability, actives largely listed as cytotoxic. 360,000 tested, 1.6% active. AID 686970;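 further: NT is the 2HG producing partner of a matched IDH1 knockdown line; 0% = DMSO-treated cells and -100% = media-only wells without cells; nearly all actives have a fitted effect of over 55% in size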
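A 48-hour cytotoxicity screen used HT-1080-NT cells plated 2 hours before compound delivery. ATP-based CellTiter-Glo luminescence measured viability, normalized to DMSO and no-cell controls.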
* = called active by the depositor; i = inactive; ? = inconclusive; / = not tested or not shown; [ ] = dose if it differs, or a comment. Shown are actives, neighbours in structure and some others; about 19% of the full set was active somewhere. The call rests on the fitted dose curve; in most records, active means well fitted curve in the direction sought with a large enough effect; inconclusive means small, poorly fitted or top-dose-only effect, or another doubt; inactive means no such curve, though single readings can be large; an effect the other way counts as inactive or inconclusive. Unless noted, on the % scale 0 is the no-effect control and ±100 the full control effect; potency means the concentration at half of the fitted maximal effect.

SMILES	TDP1 cell CPT	DT40 TDP1 no CPT	HT1080 IDH1KD tx	KB-3-1 cytotox	KB-V1 cytotox	HT1080NT lethal
COc1cc(NC(=O)CCC2CCCC2)cc(-n2cnnn2)c1	?	?	14.5%	i	20.6µM*	-5.2%
NC(Cc1ccccc1)c1csc(NC(=O)c2cccc(OC(F)(F)F)c2)n1 (configuration not stated)	7.31µM*	7.31µM*	?	?	?	14.6µM*
Oc1ccc(C2=NNC(=NCc3ccc4c(c3)OCO4)SC2)c(O)c1	3.66µM*	4.61µM*	?	2.59µM*	7.31µM*	20.6µM*
Cc1ccc(C)c(NC(=S)NC(NC(=O)/C=C/c2ccccc2)C(Cl)(Cl)Cl)c1 (configuration not stated)	?	23.1µM*	?	?	?	?
COC(=O)c1nnn(CC(=O)Nc2c(C)cccc2C)c1N	-1.2%	15.3%	/	i	?	/
O=C(Nc1ccccc1Cl)c1cc(C2CCCCN2C(=O)CCc2ccccc2)on1 (configuration not stated)	?	?	-8.3%	i	i	-21.7%
C=CCNc1nc2cc(-c3ccccc3OC)sc2c(=O)n1C	?	?	5.5%	i	i	-0.8%
O=C(Nc1c(C(=O)N2CCN(c3ccccc3)CC2)oc2ccccc12)c1ccc(Br)o1	23.1µM*	20.6µM*	/	i	i	/
CC1CN(S(=O)(=O)c2csc(C(=O)Nc3ccccc3)c2)CC(C)O1 (configuration not stated)	?	?	-1.2%	i	?	?
CCN1CCCC1CNC(=O)C1CCN(Cc2nc(-c3cccc(Br)c3)oc2C)CC1 (configuration not stated)	5.8µM*	2.91µM*	?	?	i	20.6µM*
Cc1ccc(-n2ncc3c(N4CCN(Cc5ccccc5)CC4)ncnc32)cc1Cl	8.2µM*	9.2µM*	/	i	i	/
COC(=O)c1cn(CC(C)n2c(=O)c3ccccc3n2Cc2cc(C(C)C)no2)nn1 (configuration not stated)	10.6%	19.1%	12.4%	i	i	12.7%
O=[N+]([O-])c1cc(-c2csc(NCCc3nc4cc(Cl)c(Cl)cc4n3CCCO)n2)ccc1Cl	16.4µM*	?	-1.3%	i	i	1.3%
CCCn1c(CCNc2nc(-c3ccc(Cl)c([N+](=O)[O-])c3)cs2)nc2cc(Cl)c(Cl)cc21	-11.3%	-5.4%	-12.3%	i	i	4.0%
O=S(=O)(c1ccc(NC(=S)N2CCN(c3ccc(O)cc3)CC2)cc1)N1CCOCC1	?	11.6µM*	?	?	i	?
O=C1OC(c2ccccc2)=C/C1=C\N1CCOCC1	23.1µM*	?	5.4%	i	?	-2.1%
COc1ccc(C(=O)C2CCCN(Cc3cccn3-c3nccs3)C2)cc1OC (configuration not stated)	18.4µM*	13µM*	?	i	i	?
Fc1cccc(CCN2CCNC[C@@H]2c2ccccc2)c1	?	?	-4.0%	i	?	-11.2%
Cc1cc(NC(=O)NC(=O)c2ccccc2NC(=O)C(C)N)ccc1Oc1ncc(Br)cn1 (configuration not stated)	0.651µM*	0.581µM*	0.092µM*	0.231µM*	0.731µM*	?
O=[N+]([O-])c1cccc(NC(=S)N2CCCC2)c1	-16.5%	19.6%	4.8%	i	?	14.3%
COc1ccc(NC(=O)CCS(=O)(=O)c2ccc(OC)cc2)cc1	-26.9%	?	4.7%	i	?	-1.3%
Cc1noc(C)c1COc1ccc(C(=O)N2CCC(C)CC2)cc1	?	?	0.3%	i	23.1µM*	1.2%
Cc1ccccc1-c1noc(-c2ccc(N3CCN(C)CC3)c([N+](=O)[O-])c2)n1	16.4µM*	13µM*	/	i	i	/
COc1ccc(NC2=NCCC2)cc1	13.2%	-0.2%	20.8%	i	i	6.9%
Cc1ccc(S(=O)(=O)N2CCCC(C(=O)NC3CCCC3)C2)cc1Cl (configuration not stated)	?	?	-3.4%	?	13µM*	-9.4%
SMILES	TDP1 cell CPT	DT40 TDP1 no CPT	HT1080 IDH1KD tx	KB-3-1 cytotox	KB-V1 cytotox	HT1080NT lethal
COc1ccc(NC(=O)c2cccc(N3C(=O)C4C5C=CC(C5)C4C3=O)c2)cc1Cl (configuration not stated)	23.1µM*	16.4µM*	6.5%	i	i	12.7%
COc1ccc(CCNC(=O)C2CCN(S(=O)(=O)N3CCOCC3)CC2)cc1OC	-6.7%	-23.2%	2.7%	i	i	-2.7%[9.24 µM]
Cc1cccc(CS(=O)(=O)c2ncc(Cl)c(C(=O)NCc3ccc4c(c3)OCO4)n2)c1	2.91µM*	4.61µM*	-16.5%	i	i	-12.6%
O=C1CCN(CCc2ccccc2)CCN1[C@H](CSc1ccc(Br)cc1)Cc1ccccc1	16.4µM*	14.6µM*	-9.1%	?	i	-12.6%
CCOC(=O)C1=CCN(S(=O)(=O)c2ccc(C)cc2)C1c1ccccc1 (configuration not stated)	?	?	1.3%	i	i	-1.6%
Cn1c2ccccc2c2nnc(SCCN3CCOCC3)nc21	?	-17.7%	-3.3%	i	i	-1.9%
COc1cc(C(C)=O)ccc1OCC(=O)N1CCCC1c1ccc2c(c1)OCCCO2 (configuration not stated)	-5.8%	0.5%	6.7%	i	i	14.7%
NC(=O)c1[nH]cnc1N=NN(CCO)Cc1ccccc1	1.6%	-18.5%	-7.9%	i	?	-14.6%
O=C(Nc1ccc(Cl)cc1)OCCn1nnnc1C(c1ccccc1Cl)N1CCOCC1 (configuration not stated)	25.9µM*	18.4µM*	?	i	?	-27.4%
CCn1c(=O)c2cc(C(=O)Nc3cc(C)on3)sc2c2ccccc21	10.5%	?	12.3%	i	i	15.0%
O=C(c1ccco1)N1CCN(c2ccc([N+](=O)[O-])cc2Cl)CC1	?	?	-3.6%	i	?	-6.4%
NC(=O)CSc1nnc(-c2ccco2)n1-c1ccc(F)cc1	-4.6%	?	-27.0%	i	i	4.7%
CC(=O)c1ccc(S(=O)(=O)N2CCN(C(=O)CCC3CCCC3)CC2)cc1	?	?	7.1%	i	?	-1.3%
Nc1nc(N=Nc2ccc(O)cc2)cc(=O)[nH]1	-8.3%	?	-17.8%	i	i	-4.5%

High-throughput results from PubChem.
